High-throughput results deposited in PubChem BioAssay by National Center for Advancing Translational Sciences (NCATS).
This is a sample that favours compounds with a hit; in the whole collection about 3.6% have one here.
NPSR antag = blocks cAMP signaling of the human neuropeptide S receptor; Potency, µM (doses to about 38.3 µM), for inactives: at the top dose activity change, negative = inhibition, actives largely listed as inhibitors; CHO-NPSR cells, cAMP TR-FRET, antagonist mode; 1% of 220,000 active; further: on the % scale 0 is the no-effect control and ±100 the full control effect; nearly all actives have a fitted effect of over 50% in size
Target sequence (Q6W5P4 whole entry, looked up): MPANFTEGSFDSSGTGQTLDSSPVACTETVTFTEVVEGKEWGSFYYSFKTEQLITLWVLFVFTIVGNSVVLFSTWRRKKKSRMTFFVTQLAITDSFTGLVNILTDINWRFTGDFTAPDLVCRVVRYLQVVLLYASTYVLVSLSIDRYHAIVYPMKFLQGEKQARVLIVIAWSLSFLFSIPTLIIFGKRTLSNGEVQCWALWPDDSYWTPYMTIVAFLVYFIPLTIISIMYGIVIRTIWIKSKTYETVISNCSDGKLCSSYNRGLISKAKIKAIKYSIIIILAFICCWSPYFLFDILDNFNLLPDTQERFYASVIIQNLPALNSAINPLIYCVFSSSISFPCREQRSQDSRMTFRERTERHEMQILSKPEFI
Epigenetic derep = epigenetic control regulation, reporter derepression. murine LDR cells, GFP reporter derepression, 30 h. Potency, µM (doses to about 53.9 µM), for inactives: top-dose GFP activation, usual class: activators. 0.2% of 280,000 active. AID 1865; further: % of control where 0% means no effect; nearly all actives have a fitted effect of over 60% in size
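GFP-positive cell count by laser-scanning cytometry (objects 20–120 um) after 30 h, 37 C compound exposure of murine LDR cells; reporter is CMV-GFP integrated at a silenced locus, inducible by HDAC or DNMT inhibitors.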
KAT2A inh = blocks human GCN5L2 histone acetyltransferase; Q92830; GCN5L2 HAT assay, ThioGlo1 CoA-SH fluorescence; Potency, µM (series often up to 58.9 µM), for inactives: at the highest dose activity change, negative = inhibition, usual class: inhibitors; 0.21% of 390,000 active; further: on the % scale 0 is the no-effect control and ±100 the full control effect
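GCN5L2 (20nM final) in 50mM HEPES, 0.1mM EDTA pH 7.5, 0.01% Tween-20 was preincubated 15 min at room temperature with compound, then given ThioGlo1 (50uM), H3(1-25) peptide (75uM) and acetyl-CoA (70uM); CoA-thiol fluorescence (Ex340/Em540) was read at 0 and 20 min.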
JMJD2E inh = inhibitors of human JMJD2E histone demethylase | B2RXH2 | JMJD2E catalytic domain, FDH-coupled NADH fluorescence (FDH is formaldehyde dehydrogenase) | Potency, µM (series often up to 57.1 µM), for inactives: at the highest dose activity change, negative = inhibition, hits mostly inhibitors | 1.6% of 230,000 active; active means well fitted inhibition curve with a large enough effect, not every such curve was filed as active; inconclusive means small, poorly fitted or top-dose-only effect, or another doubt; inactive means no such curve, though single readings can be large or run the other way;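 further: 0% = wells with enzyme and -100% = buffer wells without enzyme; nearly all actives have a fitted effect of over 50% in size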
Target sequence (B2RXH2 1-337 limits assumed): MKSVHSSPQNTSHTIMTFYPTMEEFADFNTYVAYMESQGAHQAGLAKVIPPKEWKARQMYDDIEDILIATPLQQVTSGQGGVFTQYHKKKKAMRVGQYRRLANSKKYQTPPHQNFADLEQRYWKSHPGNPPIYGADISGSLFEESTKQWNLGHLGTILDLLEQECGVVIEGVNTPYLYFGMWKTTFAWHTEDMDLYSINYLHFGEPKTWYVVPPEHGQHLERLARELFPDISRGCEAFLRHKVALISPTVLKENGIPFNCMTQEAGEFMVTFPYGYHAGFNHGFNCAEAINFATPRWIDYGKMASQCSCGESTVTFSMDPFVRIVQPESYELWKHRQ
Sfp PPTase inh = inhibitors of Bacillus subtilis Sfp phosphopantetheinyl transferase. Q9F4F7. Biochemical Sfp PPTase activity, qHTS. Potency, µM, without a hit: largest response in the series, negative = inhibition, actives largely listed as inhibitors. 3.5% of 310,000 active. AID 1490;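 further: the enzyme is Sfp with the accession as filed and its product quenches rhodamine fluorescence; 0% = enzyme reaction without inhibitor and -100% = no enzyme wells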
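Step 1, compound plus 15 nM Sfp-PPTase, 15 min, room temperature. Step 2, add rhodamine-CoA (5 uM) and BHQ-2-YbbR (12.5 uM). Step 3, read 525/598 nm fluorescence at 0 and 30 min.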
IMPase Li cell = membrane-permeable IMPase blocker, potentiated with lithium; AID 1457; CHO-M1 cells, IP1 TR-FRET (IP-One), carbachol + lithium; 0.35% of 210,000 active; Potency, µM (doses to about 59.4 µM), without a hit: at the top dose activity, negative = IMPase inhibition, actives largely listed as inhibitors;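 further: IP1 builds up when IMPase is blocked and the TR-FRET signal falls; plate controls were basal vehicle for no effect and high inhibitor control for full effect; nearly all actives have a fitted effect of over 50% in size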
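CHO cells stably expressing M1 receptor (2000/well, cultured 16–30 h) treated 30 min at 37C with compound plus low lithium. Cytosolic IP1 by TR-FRET (665/620 ratio and 620 channel) after 10 min lysis; AC50 by Hill fit.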
* hit, by the source's call; ? = inconclusive; . = no result given; ! = not active in a repeat; [ ] = another dose, or the depositor's remark. Unless noted, the call rests on the fitted dose curve; in most records, active means well fitted curve in the direction sought with a large enough effect; inconclusive means small, poorly fitted or top-dose-only effect, or another doubt; inactive means no such curve, though single readings can be large; an effect the other way counts as inactive or inconclusive. Potency means the concentration at half of the fitted maximal effect.

SMILES	NPSR antag	Epigenetic derep	KAT2A inh	JMJD2E inh	Sfp PPTase inh	IMPase Li cell
Oc1ccc(C(=S)N2CCCCC2)cc1	-11%[46.1 µM]	-1%	1%[0.501 µM]	4%	50µM*	6%[38.3 µM]
COc1ccc(NC(=O)N2CCc3c(sc4c3CCCC4)C2c2ccccc2OC)cc1 (stereo unspecified)	.	4%	-3%	.	.	.
COc1ccc(NC(=O)c2sc3nc(C(F)(F)F)cc(C)c3c2N)cc1OC	.	14µM*	-19%	.	.	.
CCC(NC(C)C)C(O)c1ccc(O)c2[nH]c(=O)ccc12 (stereo unspecified)	-5%	0%	-1%	?	-23%	3%
CCc1nn(CCCC(=O)N2CCN(c3cc(Cl)ccc3C)CC2)c(=O)c2cc3occc3n12	.	12%	-4%	.	.	.
Cc1cc(NC(=O)CSCC(=O)N(c2ccc(F)cc2)C(C(=O)NC2CCCCC2)c2ccc(O)c(O)c2)no1 (stereo unspecified)	-8%	2%	-1%	8%	3%	-3%
Cc1ncc(CO)c(/C=N/NC(=S)Nc2ccc(C(C)C)cc2)c1O	-6%	3%	1%	?	22µM*	.
Cc1sc2ncn(CC(=O)NCc3ccco3)c(=O)c2c1-c1ccc(F)cc1	11%	-3%	1%	0%	18µM*	1%
C=CCOn1c(=O)c(-c2ccccc2)[n+]([O-])c2ccccc21	14%	1%	-8%	20µM*	-1%	-6%
CC1=NOC(=O)/C1=C/c1ccc(N(C)C)cc1	-27%[46.1 µM]	0%	-14%	1%	4%	.
Fc1ccc(-n2[nH]nnc2=S)cc1N1CCCC1	-30%[7.67 µM]	1%	-13%	?	79µM*	-18%[38.3 µM]
O[C@@H]1COC2[C@@H](O)CO[C@@H]21 (stereo partly specified)	.	.	9%	.	-6%	.
Cc1ccc(CNC(=O)CCS(=O)(=O)c2ccc(Cl)cc2)cc1	-10%[46.1 µM]	-1%	2%	-7%	16%	.
CC(=O)C1=C(O)C(=O)N(Cc2ccco2)C1c1ccc(F)cc1 (stereo unspecified)	4%[46.1 µM]	2%	1%	?	45µM*	-3%[38.3 µM]
CCOn1c(=O)c(-c2cccs2)[n+]([O-])c2ccccc21	-5%[46.1 µM]	14%	2%	-12%	-7%	26%[38.3 µM]
CCOc1ccc(Cc2c(C)[nH]c3ccc(C(=O)O)cc3c2=S)cc1	.	.	-23%	.	56µM*	.
Cc1ccc2nc(-c3cccnc3)cc(C(=O)Nc3ccccc3[N+](=O)[O-])c2c1	.	.	-10%	.	-15%	.
Nc1c(C(=O)NCCc2ccccc2)sc2nc(N3CCOCC3)c3c(c12)CCCC3	-44%	0%	-16%	?	22µM*	-6%
O=S(=O)(c1ccc2ccccc2c1)N1CCN(Cc2ccccn2)CC1	18%	4%	-3%	0%	71µM*	-7%
c1coc(-c2nc3ccccc3nc2-c2ccco2)c1	-14%[46.1 µM]	0%	-20%	?	14µM*	5%[38.3 µM]
Cc1ccc(NC(=O)c2oc3ccccc3c2NC(=O)C2CCCCC2)cc1	.	-3%	-3%	.	.	.
O=C(N/N=C/c1cc(Br)c(Br)o1)c1cccnc1	-9%	0%	1%	-6%	32µM*	-5%
Cc1ccc(NS(=O)(=O)c2ccc(-c3cc(C)no3)cc2)c(Br)c1	.	4%	-2%	.	.	.
COC(=O)CCC(=O)OC1(C)C(=O)C=C2C=C(C3CC3)N(Cc3ccc4c(c3)OCO4)C=C2C1=O (stereo unspecified)	?	-5%	-11%	16µM*!	-12%	-4%
O=C(c1ccc(Cc2nc3ccccc3[nH]2)cc1)N1CCCCC1	.	-3%	.	.	.	.
SMILES	NPSR antag	Epigenetic derep	KAT2A inh	JMJD2E inh	Sfp PPTase inh	IMPase Li cell
CC[C@H](C)[C@H](NC(=O)[C@H](Cc1ccc(O)cc1)NC(=O)[C@H](CCCNC(=N)N)NC(=O)[C@H](CCCNC(=N)N)NC(=O)[C@H](CC(C)C)NC(=O)[C@H](CC(=O)O)NC(=O)[C@H](C)NC(=O)[C@H](C)NC(=O)[C@H](Cc1ccc(O)cc1)NC(=O)[C@H](CCC(N)=O)NC(=O)[C@H](C)NC(=O)[C@H](CCSC)NC(=O)[C@H](CCC(N)=O)NC(=O)[C@H](CCC(=O)O)NC(=O)[C@@H]1CCCN1C(=O)[C@@H](NC(=O)[C@H](C)NC(=O)[C@H](CC(N)=O)NC(=O)[C@H](CC(=O)O)NC(=O)CNC(=O)[C@@H]1CCCN1C(=O)[C@H](Cc1ccc(O)cc1)NC(=O)[C@@H](NC(=O)[C@@H]1CCCN1C(=O)[C@H](CCC(=O)O)NC(=O)[C@H](CC(C)C)NC(=O)[C@@H]1CCCN1C(=O)[C@H](C)N)C(C)C)[C@@H](C)O)C(=O)N[C@@H](CC(N)=O)C(=O)N[C@@H](CCSC)C(=O)N[C@@H](CC(C)C)C(=O)N[C@H](C(=O)N[C@@H](CCCNC(=N)N)C(=O)N1CCC[C@H]1C(=O)N[C@@H](CCCNC(=N)N)C(=O)N[C@@H](Cc1ccc(O)cc1)C(N)=O)[C@@H](C)O	.	.	50%	.	.	.
Cc1nnc2sc(-c3ccccn3)nn12	-7%[46.1 µM]	-1%	-4%	-2%	10%	20%[38.3 µM]
CCOc1ccc(-c2cnc(NCc3cccc4ccccc34)n2CCOC)cc1	.	.	0%	.	56µM*	.
CCOc1ccc2nc(NC(=O)c3cc(=O)c4cc(C)cc(C)c4o3)sc2c1	.	-1%	2%	.	.	.
Cc1cc(-c2csc(NCc3ccccc3)n2)c(C)n1C	-5%	-3%	-9%	28µM*	?	17%
COc1ccc(C(=S)NC2CCCCC2)cc1	-27%[46.1 µM]	1%	-9%	-19%	35µM*	.
COc1cc(C(C2=C(O)CC(C)(C)CC2=O)C2C(=O)CC(C)(C)CC2=O)cc(OC)c1OC (stereo unspecified)	-4%	3%	0%	-11%	50µM*	3%
CN(C)S(=O)(=O)N(CC(=O)NCCSCc1c(F)cccc1Cl)c1ccccc1	.	2%	-3%	.	.	.
COc1cc(C2Nc3cccc4cccc(c34)N2)cc(OC)c1O	-8%[46.1 µM]	5%	-12%	7%	50µM*	17%
COc1ccc(-c2nc3cnc(N4CCNCC4)nc3n(Cc3cccc(OC)c3)c2=O)cc1	.	.	-23%	.	?	4%
CCCCC/C=C\C/C=C\C/C=C\C=C\C(=O)CCCC(=O)O	.	0%	3%	7%	13%	1%
COC(=O)n1c(=S)oc2cc(Cl)ccc21	-5%[46.1 µM]	-1%	-3%	-19%	25µM*	18%[38.3 µM]
O=c1c(CCc2ccccc2)nc2cnc(N3CCNCC3)nc2n1Cc1ccc(F)cc1	.	.	?	.	50µM*	21%
CC1=NN(C(N)=S)C(=O)C1N=Nc1ccc(O)cc1 (stereo unspecified)	32%	0%	-6%	?	14µM*	25%
N#CCCn1c(=O)c(-c2cccc(C#N)c2)nc2cnc(N3CCOCC3)nc21	.	.	-27%	.	29%	-6%
O=c1cc(-c2ccccc2)oc2c(O)c(O)ccc12	.	0%	?	7.9µM*	-91%	38%
O=C(O)c1ccc(COc2ccc3ccccc3c2/C=C2/NC(=O)N(Cc3ccc(F)cc3)C2=O)cc1	-45%	-1%	0%	?	71µM*	24%
Cc1ccc(C(c2cc(Cl)c3cccnc3c2O)N2CCN(C)CC2)cc1 (stereo unspecified)	.	.	32µM*	.	35µM*	.
CN(C)CC[C@H](c1ccc(Br)cc1)c1ccccn1	.	1%[16.9 µM]	6%[21.4 µM]	5%[25.5 µM]	27%	9%
COc1ccc(OC)c(-c2ccccc2/C=N/NS(=O)(=O)c2ccc(C)cc2)c1	.	0%[10.1 µM]	.	.	-5%	.
O=C(O)Cn1ncc2ccccc2c1=O	-11%	-8%	-9%	-8%	10%	-5%
